Source: PubChem BioAssay (NCATS)
Records with an inconclusive call do not appear. Activity calls are given as the source filed them. Calls follow the shape of the dose curve; as a rule, active = well fitted cell-killing curve with a large enough effect; inconclusive = small, poorly fitted or top-dose-only effect, or effect the other way; inactive = no such curve, though single readings can be large or run the other way.

assay: Quantitative High-Throughput drug screen in 47 multiple myeloma cell lines against the NCATS MIPE library collection: XG6_PLB cell viability assay (AID 1919865); details: XG6 myeloma viability, CellTiter-Glo ATP luminescence, 48 h; series mostly up to 45.8 µM; also: nearly all actives have a fitted effect of over 40% in size
How it was run: (§1)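 ATP-based luminescence (CellTiter-Glo, 5 min RT incubation) quantified surviving cells following two days' treatment with MIPE 4.0 agents at 37 °C, 5% CO2.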
Potency is read from the fitted curve at half-maximal effect.

Row | Structure (SMILES) | Potency
1 | CCCCCCCCCC(=O)N[C@@H](Cc1c[nH]c2ccccc12)C(=O)N[C@H](CC(N)=O)C(=O)N[C@@H](CC(=O)O)C(=O)N[C@@H]1C(=O)NCC(=O)N[C@@H](CCCN)C(=O)N[C@@H](CC(=O)O)C(=O)N[C@H](C)C(=O)N[C@@H](CC(=O)O)C(=O)NCC(=O)N[C@H](CO)C(=O)N[C@@H]([C@@H](C)CC(=O)O)C(=O)N[C@@H](CC(=O)c2ccccc2N)C(=O)O[C@@H]1C | inactive
2 | COc1ccc(OC)c(-c2nnc3ccc(-c4ccc(OC)c(O[C@@H]5CCOC5)c4)nn23)c1 | 8330 nM (active)
3 | Cc1nc2ccc(CN(C)c3ccc(C(=O)N[C@@H](CCC(=O)O)C(=O)O)s3)cc2c(=O)[nH]1 | inactive
4 | C[C@@H]1CN(CC(=O)Nc2ccc3c(c2)Cc2cccc(-c4cc(=O)cc(N5CCOCC5)o4)c2S3)C[C@H](C)O1 | 9350 nM (active)
5 | CC(=O)c1c(C)c2cnc(Nc3ccc(N4CCNCC4)cn3)nc2n(C2CCCC2)c1=O | 14800 nM (active)
6 | COc1cc(C)c(Sc2cnc(NC(=O)c3ccc(CNC(C)C(C)C)cc3)s2)cc1C(=O)N1CCN(C(C)=O)CC1 (centres undefined) | 16600 nM (active)
7 | COC(=O)C1=C(C)NC(C)=C(C(=O)OCCN2CCN(C(c3ccccc3)c3ccccc3)CC2)C1c1cccc([N+](=O)[O-])c1 (centres undefined) | 2640 nM (active)
8 | COc1cc2c(cc1-c1c(C)noc1C)ncc1[nH]c(=O)n([C@H](C)c3ccccn3)c12 | 5260 nM (active)
9 | CC(=O)OCCN1C(=O)c2c(C)nc3ccc(S(=O)(=O)N4CCOCC4)cc3c2C1=O | inactive
10 | C1Cc2[nH]nc(-c3nn[nH]n3)c2C1 | inactive
11 | CC(=O)Nc1nc(C)c(-c2ccc(Cl)c(S(=O)(=O)NCCO)c2)s1 | 2090 nM (active)
12 | Nc1ccc(C(=O)c2cc3c(ccc4ccccc43)[nH]2)cc1 | 662 nM (active)
13 | Nc1nc(NCCNc2ncc(-n3ccnc3)c(-c3ccc(Cl)cc3Cl)n2)ccc1[N+](=O)[O-] | 2350 nM (active)
14 | Nc1ncnc2c1c(-c1cnc3[nH]ccc3c1)nn2C1CCCC1 | 526 nM (active)
15 | CNc1nccc(-c2cccnc2Oc2cc(C(=O)Nc3cccc(C(F)(F)F)c3)ccc2C)n1 | 2350 nM (active)
16 | COc1cc(=C2C=c3ccccc3=N2)[nH]c1=Cc1[nH]c(C)cc1C | 5900 nM (active)
17 | O=C(O)Cn1nnc(-c2cc(N3CCC(Oc4cc(F)ccc4Br)CC3)no2)n1 | inactive
18 | Cn1cc(-c2[nH]c3cc(NC(=O)[C@H](N)C4CCCCC4)cc4c3c2C=NNC4=O)cn1 | 209 nM (active)
19 | C[C@@]12O[C@@H](C[C@]1(O)CO)n1c3ccccc3c3c4c(c5c6ccccc6n2c5c31)CNC4=O | 209 nM (active)
20 | CCCCc1nc2cc(C=CC(=O)NO)ccc2n1CCN(CC)CC | 4690 nM (active)
21 | Cn1c(CNc2ccc(C(=N)N)cc2)nc2cc(C(=O)N(CCC(=O)O)c3ccccn3)ccc21 | inactive
22 | CC(C)c1ccc(Cn2ccc3c4c(N)nc(NC5CC5)nc4ccc32)cc1 | 5260 nM (active)
23 | N#Cc1c(O)c2c(-c3ccc(-c4ccccc4O)cc3)csc2[nH]c1=O | inactive
24 | O=C(C=Cc1cccnc1)NCCCCC1CCN(C(=O)c2ccccc2)CC1 | 74.3 nM (active)
25 | CC=CC1=C(C(=O)O)N2C(=O)[C@H](NC(=O)[C@H](N)c3ccc(O)cc3)[C@@H]2SC1 | inactive
26 | O=C(O)c1ccc2c(c1)nc(Nc1cccc(Cl)c1)c1ccncc12 | 3720 nM (active)
27 | Cc1ccc2nc(NC(=O)CSc3nc4c(c(=O)n3-c3ccccc3)SCC4)sc2c1 | 14800 nM (active)
28 | CC1=C(CO)C(=O)O[C@@H]([C@@H](C)[C@H]2CC[C@H]3[C@@H]4C[C@H]5O[C@]56[C@@H](O)C=CC(=O)[C@]6(C)[C@@H]4CC[C@]23C)C1 | 469 nM (active)
29 | Cc1cc(Nc2nc(N[C@@H](C)c3ccc(F)cc3)c(C#N)cc2F)n[nH]1 | 1050 nM (active)

assay: Quantitative High-Throughput drug screen in 47 multiple myeloma cell lines against the NCATS MIPE library collection: XG1_PLB cell viability assay (AID 1919866); details: CellTiter-Glo ATP, 48 h; series mostly up to 45.8 µM; also: nearly all actives have a fitted effect of over 35% in size
How it was run: as §1

Row | Structure (SMILES) | Potency
30 | Cc1cn(-c2cc(NC(=O)c3ccc(C)c(Nc4nccc(-c5cccnc5)n4)c3)cc(C(F)(F)F)c2)cn1 | inactive
31 | CCCCCCCCCC(=O)N[C@@H](Cc1c[nH]c2ccccc12)C(=O)N[C@H](CC(N)=O)C(=O)N[C@@H](CC(=O)O)C(=O)N[C@@H]1C(=O)NCC(=O)N[C@@H](CCCN)C(=O)N[C@@H](CC(=O)O)C(=O)N[C@H](C)C(=O)N[C@@H](CC(=O)O)C(=O)NCC(=O)N[C@H](CO)C(=O)N[C@@H]([C@@H](C)CC(=O)O)C(=O)N[C@@H](CC(=O)c2ccccc2N)C(=O)O[C@@H]1C | inactive
32 | COc1ccc(OC)c(-c2nnc3ccc(-c4ccc(OC)c(O[C@@H]5CCOC5)c4)nn23)c1 | 7430 nM (active)
33 | Cc1nc2ccc(CN(C)c3ccc(C(=O)N[C@@H](CCC(=O)O)C(=O)O)s3)cc2c(=O)[nH]1 | 235 nM (active)
34 | CC(=O)c1c(C)c2cnc(Nc3ccc(N4CCNCC4)cn3)nc2n(C2CCCC2)c1=O | 14800 nM (active)
35 | COc1cc(C)c(Sc2cnc(NC(=O)c3ccc(CNC(C)C(C)C)cc3)s2)cc1C(=O)N1CCN(C(C)=O)CC1 (centres undefined) | 18700 nM (active)
36 | COC(=O)C1=C(C)NC(C)=C(C(=O)OCCN2CCN(C(c3ccccc3)c3ccccc3)CC2)C1c1cccc([N+](=O)[O-])c1 (centres undefined) | inactive
37 | COc1cc2c(cc1-c1c(C)noc1C)ncc1[nH]c(=O)n([C@H](C)c3ccccn3)c12 | 5900 nM (active)
38 | CC(=O)OCCN1C(=O)c2c(C)nc3ccc(S(=O)(=O)N4CCOCC4)cc3c2C1=O | inactive
39 | C1Cc2[nH]nc(-c3nn[nH]n3)c2C1 | inactive
40 | Nc1ccc(C(=O)c2cc3c(ccc4ccccc43)[nH]2)cc1 | 662 nM (active)
41 | Nc1nc(NCCNc2ncc(-n3ccnc3)c(-c3ccc(Cl)cc3Cl)n2)ccc1[N+](=O)[O-] | 6620 nM (active)
42 | CNc1nccc(-c2cccnc2Oc2cc(C(=O)Nc3cccc(C(F)(F)F)c3)ccc2C)n1 | 2350 nM (active)
43 | COc1cc(=C2C=c3ccccc3=N2)[nH]c1=Cc1[nH]c(C)cc1C | 2090 nM (active)
44 | Cn1cc(-c2[nH]c3cc(NC(=O)[C@H](N)C4CCCCC4)cc4c3c2C=NNC4=O)cn1 | 209 nM (active)
45 | C[C@@]12O[C@@H](C[C@]1(O)CO)n1c3ccccc3c3c4c(c5c6ccccc6n2c5c31)CNC4=O | 132 nM (active)
46 | CN1CCN(c2cc(C(=O)Nc3ccc4c(c3)-c3c(c(C(N)=O)nn3-c3ccc(F)cc3)CC4)c(Cl)cn2)CC1 | 3320 nM (active)
47 | CCCCc1nc2cc(C=CC(=O)NO)ccc2n1CCN(CC)CC | 1480 nM (active)
48 | Cn1c(CNc2ccc(C(=N)N)cc2)nc2cc(C(=O)N(CCC(=O)O)c3ccccn3)ccc21 | inactive
49 | CC(C)c1ccc(Cn2ccc3c4c(N)nc(NC5CC5)nc4ccc32)cc1 | 743 nM (active)
50 | N#Cc1c(O)c2c(-c3ccc(-c4ccccc4O)cc3)csc2[nH]c1=O | inactive
51 | O=C(C=Cc1cccnc1)NCCCCC1CCN(C(=O)c2ccccc2)CC1 | 1 nM (active)
52 | CC=CC1=C(C(=O)O)N2C(=O)[C@H](NC(=O)[C@H](N)c3ccc(O)cc3)[C@@H]2SC1 | inactive
53 | CC1=C(CO)C(=O)O[C@@H]([C@@H](C)[C@H]2CC[C@H]3[C@@H]4C[C@H]5O[C@]56[C@@H](O)C=CC(=O)[C@]6(C)[C@@H]4CC[C@]23C)C1 | 209 nM (active)
54 | Cc1cc(Nc2nc(N[C@@H](C)c3ccc(F)cc3)c(C#N)cc2F)n[nH]1 | 235 nM (active)
